Assay results published in the supplement of paper PMC3545927.
The other results are listed elsewhere or left out. No count for the full screen is at hand.

B1: HC1957 (peptide)
chain: CASCTTPCSGAGNASASA
B2: HC1500 (peptide)
chain: CARLYVGGPLAGNASASA
B3: HC1374 (peptide)
chain: CATGALVTPCAGNASASA
B4: FS-112 (peptide)
chain: CAYSHRWKRNAGNASASA
B5: FS-1633 (peptide)
chain: CAICQRVKRVAGNASASA
B6: HC1385 (peptide)
chain: CASLLRHHNLAGNASASA
B7: FS-148 (peptide)
chain: CAVDIRLKRVAGNASASA
B8: HC861 (peptide)
chain: CADELAAKLVAGNASASA
B9: FS-53 (peptide)
chain: CALNERLKRVAGNASASA
B10: FS-256 (peptide)
chain: CAIQARAKRVAGNASASA
B11: FS-188 (peptide)
chain: CARLLRHKRMAGNASASA
B12: HC1531 (peptide)
chain: CAVVICESAGAGNASASA
B13: HC2221 (peptide)
chain: CAEVVTSNWVAGNASASA
B14: HC805 (peptide)
chain: CASPITYSTYAGNASASA
B15: HC876 (peptide)
chain: CADVVVVATDAGNASASA
B16: HC1487 (peptide)
chain: CAIRTEEAIYAGNASASA
B17: HC649 (peptide)
chain: CASQMETKLIAGNASASA
B18: HC449 (peptide)
chain: CANTLHCPTDAGNASASA
B19: FS-903 (peptide)
chain: CAYSHRHKRVAGNASASA
B20: FS-817 (peptide)
chain: CALAWRSGRVAGNASASA
B21: FS-1631 (peptide)
chain: CAHLERHKRVAGNASASA
B22: HC1235 (peptide)
chain: CAVGLHEYPVAGNASASA
B23: HC2050 (peptide)
chain: CAVVCCSVSYAGNASASA
B24: HC1763 (peptide)
chain: CAMEECSQHAAGNASASA
B25: HC1721 (peptide)
chain: CAMENCSQHLAGNASASA
B26: HC1847 (peptide)
chain: CATFPCSGSWAGNASASA
B27: FS-2246 (peptide)
chain: CADQKRSLESAGNASASA
B28: FS-3038 (peptide)
chain: CARQKRSVENAGNASASA
B29: HC948 (peptide)
chain: CAQTKQSGENAGNASASA
B30: FS-1966 (peptide)
chain: CARQKRSDLYAGNASASA
B31: FS-2591 (peptide)
chain: CARQYRSAYYAGNASASA
B32: HC295 (peptide)
chain: CAATLCSALYAGNASASA
B33: HC1008 (peptide)
chain: CAIPDREVLYAGNASASA
B34: FS-2323 (peptide)
chain: CAYPKRSSEVAGNASASA
B35: FS-2631 (peptide)
chain: CALQKRSSRHAGNASASA
B36: FS-1768 (peptide)
chain: CARQKRILVNAGNASASA
B37: FS-1984 (peptide)
chain: CAIGKRSVEYAGNASASA
B38: HC1474 (peptide)
chain: CAAWKSKKTPAGNASASA
B39: HC685 (peptide)
chain: CAGRDKNQVEAGNASASA
B40: HC588 (peptide)
chain: CAAQLHVWIPAGNASASA
B41: HC659 (peptide)
chain: CAINGLPVSAAGNASASA
B42: FS-2361 (peptide)
chain: CARQKRIHSAAGNASASA
B43: FS-3037 (peptide)
chain: CARQKRSSEAAGNASASA
B44: HC1363 (peptide)
chain: CAWSTVSSEAAGNASASA
B45: FS-2170 (peptide)
chain: CARQKRSVSIAGNASASA

Molecular target: furin, P09958
Sequence (P09958 whole entry): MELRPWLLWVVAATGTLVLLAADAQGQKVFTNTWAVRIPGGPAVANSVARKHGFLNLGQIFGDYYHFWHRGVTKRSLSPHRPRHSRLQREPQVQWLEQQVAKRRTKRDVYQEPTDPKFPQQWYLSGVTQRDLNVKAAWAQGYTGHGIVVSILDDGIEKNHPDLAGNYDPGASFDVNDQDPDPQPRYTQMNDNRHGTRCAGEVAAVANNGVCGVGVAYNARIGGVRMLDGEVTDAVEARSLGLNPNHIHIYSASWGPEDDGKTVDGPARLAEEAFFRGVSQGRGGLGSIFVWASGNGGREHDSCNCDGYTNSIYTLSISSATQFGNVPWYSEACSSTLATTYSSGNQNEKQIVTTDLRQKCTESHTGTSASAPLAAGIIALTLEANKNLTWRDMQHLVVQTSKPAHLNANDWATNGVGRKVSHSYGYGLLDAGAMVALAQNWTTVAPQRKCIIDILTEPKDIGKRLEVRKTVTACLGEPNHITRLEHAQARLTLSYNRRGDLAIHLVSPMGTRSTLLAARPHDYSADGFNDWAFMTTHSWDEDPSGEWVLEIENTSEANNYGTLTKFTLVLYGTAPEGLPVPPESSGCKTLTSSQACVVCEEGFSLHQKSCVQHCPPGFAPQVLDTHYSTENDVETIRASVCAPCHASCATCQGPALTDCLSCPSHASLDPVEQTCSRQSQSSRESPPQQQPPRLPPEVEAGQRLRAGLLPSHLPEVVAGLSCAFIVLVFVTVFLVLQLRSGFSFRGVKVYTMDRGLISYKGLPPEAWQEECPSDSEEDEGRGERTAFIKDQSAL
Test: furin cleavage Z-score vs untreated control; higher = more cleavage, active = 3.5 or more, inactive = 1 or less, 8 variable residues between constant flanks
Method in brief: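 Furin-free reactions served as the baseline for the cleavage Z-score, which is the log read count lowess-adjusted and scaled by median absolute deviation. Counts came from released DNA, adapter-tagged by PCR and sequenced. Purified furin had cut 8-mer peptides fused to a cDNA oligonucleotide on magnetic beads during 7.5, 15 or 30 min at 1:10 enzyme:substrate.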
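Note: purified furin at 1:10 enzyme:substrate in 50 mM HEPES pH 7.5.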

Row | Sequence | furin cleavage Z-score (7.5 min) | furin cleavage Z-score (15 min) | furin cleavage Z-score (30 min)
1 | B1 | 0.117 (inactive) | -0.946 (inactive) | 0.203 (inactive)
2 | B2 | -0.16 (inactive) | 0.662 (inactive) | 0.78 (inactive)
3 | B3 | 1.46 | -0.486 (inactive) | -0.745 (inactive)
4 | B4 | 7.46 (active) | 8.5 (active) | 7.17 (active)
5 | B5 | 0.73 (inactive) | -0.331 (inactive) | 1.69
6 | B6 | -0.346 (inactive) | 0.336 (inactive) | 0.383 (inactive)
7 | B7 | 0.517 (inactive) | 1.34 | 1.54
8 | B8 | -0.523 (inactive) | 0.896 (inactive) | 0.946 (inactive)
9 | B9 | 2.86 | 3.12 | 3.89 (active)
10 | B10 | 4.63 (active) | 3.93 (active) | 4.73 (active)
11 | B11 | 8.79 (active) | 8.2 (active) | 6.11 (active)
12 | B12 | 0.204 (inactive) | -0.473 (inactive) | 1.4
13 | B13 | -0.745 (inactive) | -1.12 (inactive) | -0.494 (inactive)
14 | B14 | 0.448 (inactive) | 0.103 (inactive) | -0.462 (inactive)
15 | B15 | -1.44 (inactive) | -0.376 (inactive) | -0.463 (inactive)
16 | B16 | -0.614 (inactive) | -0.579 (inactive) | -0.877 (inactive)
17 | B17 | 1.65 | 0.44 (inactive) | -0.0666 (inactive)
18 | B18 | -0.243 (inactive) | -1.86 (inactive) | -0.583 (inactive)
19 | B19 | 5.57 (active) | 7.12 (active) | 6.65 (active)
20 | B20 | -2.25 (inactive) | -0.244 (inactive) | 0.218 (inactive)
21 | B21 | 7.08 (active) | 8.35 (active) | 8.68 (active)
22 | B22 | -0.411 (inactive) | -0.271 (inactive) | -1.96 (inactive)
23 | B23 | -0.658 (inactive) | -0.454 (inactive) | -0.515 (inactive)

Row | Sequence | furin cleavage Z-score (7.5 min) | furin cleavage Z-score (15 min) | furin cleavage Z-score (30 min)
24 | B24 | -0.182 (inactive) | -0.0436 (inactive) | 1.21
25 | B25 | 0.959 (inactive) | 2.87 | 0.898 (inactive)
26 | B26 | -0.0484 (inactive) | -0.806 (inactive) | -1.82 (inactive)
27 | B27 | -0.764 (inactive) | -1.16 (inactive) | -0.0942 (inactive)
28 | B28 | 10.2 (active) | 9.71 (active) | 8.9 (active)
29 | B29 | -0.725 (inactive) | -1.67 (inactive) | -1.53 (inactive)
30 | B30 | 4.32 (active) | 5.36 (active) | 5.43 (active)
31 | B31 | -0.594 (inactive) | 0.967 (inactive) | 2.18
32 | B32 | 1.6 | -0.694 (inactive) | 0.385 (inactive)
33 | B33 | -1.25 (inactive) | -0.885 (inactive) | -0.354 (inactive)
34 | B34 | -0.277 (inactive) | -2 (inactive) | 0.081 (inactive)
35 | B35 | 5.41 (active) | 7.89 (active) | 8.89 (active)
36 | B36 | -0.183 (inactive) | -1.46 (inactive) | 0.612 (inactive)
37 | B37 | 1.53 | 2.52 | 3.58 (active)
38 | B38 | -0.115 (inactive) | 0.0818 (inactive) | -0.362 (inactive)
39 | B39 | 0.288 (inactive) | -0.161 (inactive) | -1.36 (inactive)
40 | B40 | -0.31 (inactive) | -0.454 (inactive) | -0.108 (inactive)
41 | B41 | -0.744 (inactive) | -0.464 (inactive) | -0.336 (inactive)
42 | B42 | -1.05 (inactive) | -0.069 (inactive) | -0.712 (inactive)
43 | B43 | 9.89 (active) | 9.51 (active) | 6.34 (active)
44 | B44 | 1.2 | -0.449 (inactive) | 0.19 (inactive)
45 | B45 | 3.57 (active) | 5.04 (active) | 6.27 (active)
